Test results from PubChem BioAssay (NCI).
Where “and” joins values, the source holds several entries; their conditions need not be identical. Identical values can stand only once. The panel holds about 83,000 compounds, 20% with a hit somewhere; the sample as a whole holds those more often.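 Activity criterion: percent growth below 10, measured after cells in 96-well plates were exposed to a single compound concentration for 48 hours.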 Calls of active or inactive are those of the source.

Key:
Assay in all cases: NCI-60 one-dose screen, 48 h (100 = growth as untreated, 0 = no growth, -100 = all killed)
Conditions in all cases: 10 µM unless noted
HCT-15 colon = system: HCT-15 colon
HT29 colon = system: HT29 colon
SNB-75 CNS = system: SNB-75 CNS
SNB-19 CNS = system: SNB-19 CNS
U251 CNS = system: U251 CNS
PC-3 prostate = system: PC-3 prostate
SK-MEL-5 melanoma = system: SK-MEL-5 melanoma
UACC-62 melanoma = system: UACC-62 melanoma
LOX IMVI melanoma = system: LOX IMVI melanoma
SK-MEL-28 melanoma = system: SK-MEL-28 melanoma

Measured: growth

CCNC1=CC(=O)c2ncccc2C1=O
inactive: HCT-15 colon 10.8% | SNB-19 CNS 19.6% | U251 CNS 30.7% | PC-3 prostate 44.7%
active: HT29 colon 8.49% | SNB-75 CNS -91% | SK-MEL-5 melanoma -98.3% | UACC-62 melanoma -95.3% | LOX IMVI melanoma -35.3% | SK-MEL-28 melanoma -37%

COc1cc([C@@H]2c3cc4c(cc3[C@H](O)[C@H]3COC(=O)[C@@H]23)OCO4)cc(OC)c1OC
28.4% (inactive) and -24% (active): SK-MEL-28 melanoma
active: HT29 colon 2.22% and -8.13% | SK-MEL-5 melanoma -27.1% and -44%
inactive: HCT-15 colon 29.2% and 10.5% | SNB-75 CNS 19.4% and 12.9% | SNB-19 CNS 27.3% and 12.9% | U251 CNS 16.4% and 26.2% | UACC-62 melanoma 19.9% and 68.1% | LOX IMVI melanoma 23.3% and 15.6%

OC(CC(c1ccccc1)c1cccc2ccccc12)(c1ccccc1)c1ccccc1 (stereo not drawn)
inactive: HCT-15 colon 78.9% and 68.3% | HT29 colon 68.2% and 52.6% | SNB-75 CNS 103% and 74.6% | SNB-19 CNS 95.5% and 94.7% | U251 CNS 90.4% and 87.7% | PC-3 prostate 60.6% and 56.4% | SK-MEL-5 melanoma 88.3% and 95.5% | UACC-62 melanoma 76.7% and 79.4% | LOX IMVI melanoma 80.5% and 74.8% | SK-MEL-28 melanoma 95.8% and 100%

O=c1[nH]c(=S)[nH]n1C(=S)n1[nH]c(=S)[nH]c1=O
inactive: HCT-15 colon 112% | HT29 colon 106% | SNB-75 CNS 92% | SNB-19 CNS 99.9% | U251 CNS 93.6% | PC-3 prostate 83.3% | SK-MEL-5 melanoma 93% | UACC-62 melanoma 94.4% | LOX IMVI melanoma 95.6% | SK-MEL-28 melanoma 114%

Nc1ccc2ccc(NS(=O)(=O)N3CCCCC3)cc2c1
active: HT29 colon 4.34%
inactive: HCT-15 colon 18.6% | SNB-75 CNS 30.1% | SNB-19 CNS 40.3% | U251 CNS 23.3% | PC-3 prostate 43.6% | SK-MEL-5 melanoma 25.3% | UACC-62 melanoma 16.7% | LOX IMVI melanoma 46.6% | SK-MEL-28 melanoma 55.8%

CCOC(=O)c1csc(N)n1
inactive: HCT-15 colon 101% and 100% | HT29 colon 103% and 96.8% | SNB-75 CNS 84.5% and 86% | SNB-19 CNS 89.9% and 96.8% | U251 CNS 111% and 86.7% | PC-3 prostate 95.4% and 94.5% | SK-MEL-5 melanoma 108% and 101% | UACC-62 melanoma 93.3% and 94.2% | LOX IMVI melanoma 105% and 99.1% | SK-MEL-28 melanoma 98.9% and 106%

CC(=O)Oc1cc(C)c(OC(C)=O)c(C)c1C
inactive: HCT-15 colon 98% | HT29 colon 114% | SNB-75 CNS 132% | SNB-19 CNS 96.4% | U251 CNS 104% | PC-3 prostate 90.5% | SK-MEL-5 melanoma 91.4% | UACC-62 melanoma 93.1% | LOX IMVI melanoma 83.6% | SK-MEL-28 melanoma 130%

COc1ccc(/C=C/C(=O)O)cc1OC
inactive: HCT-15 colon 106% and 103% | HT29 colon 106% and 97.3% | SNB-75 CNS 96.5% and 103% | SNB-19 CNS 102% and 107% | U251 CNS 100% and 103% | PC-3 prostate 95.1% and 98.3% | SK-MEL-5 melanoma 98% and 97.9% | UACC-62 melanoma 98.9% and 97.5% | LOX IMVI melanoma 100% and 98.9% | SK-MEL-28 melanoma 111% and 115%

CC(=O)Oc1ccc(C2(c3ccc(OC(C)=O)cc3)C(=O)Nc3ccccc32)cc1
inactive: HCT-15 colon 67.3% and 73% | HT29 colon 112% and 131% | SNB-75 CNS 85.3% and 158% | SNB-19 CNS 108% and 101% | U251 CNS 108% and 102% | SK-MEL-5 melanoma 96.8% and 95% | UACC-62 melanoma 84.2% and 87.3% | LOX IMVI melanoma 53.9% and 46.7% | SK-MEL-28 melanoma 99.6% and 108%

Nc1nc(N)c2cc(S(=O)(=O)c3ccccc3)ccc2n1
inactive: HCT-15 colon 27.9% and 25.6% | HT29 colon 22.9% and 15% | SNB-75 CNS 78.7% and 76.9% | SNB-19 CNS 38.4% and 49.2% | U251 CNS 30.5% and 30.8% | PC-3 prostate 42.9% and 52.7% | SK-MEL-5 melanoma 23.3% and 25.3% | UACC-62 melanoma 21.5% and 53.7% | LOX IMVI melanoma 30.6% and 19.2% | SK-MEL-28 melanoma 71% and 68.9%
